Measured values: PubChem BioAssay (Tox21)
Records with an inconclusive call do not appear. A call without a number means that no potency is given here. Activity calls are given as the source filed them. Unless noted, calls come from the whole dose curve; as a rule, active = well fitted curve in the direction sought with a large enough effect in the repeat runs; inconclusive = weak or mixed curves; inactive = no such curve, though single readings can be large; an effect the other way counts as inactive or inconclusive.

What was measured:
[1] = Caspase-3/7 induction in HepG2 cells by small molecules, qHTS assay (AID 1346978); note: nearly all actives have a fitted effect of over 15% in size; note: potency is the fitted concentration of half-maximal effect
Procedure, shortened: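 Wild-type HepG2 cells, 2,000/well, settled 5 hr at 37 C and 5% CO2, then compound-treated for 17 hr; caspase-3/7 activity read by luminescent Caspase-Glo 3/7 after 30 min at room temperature.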

[2] = Caspase-3/7 induction in CHO-K1 cells by small molecules, qHTS cell viability counter screen (AID 1346979); note: nearly all actives have a fitted effect of over 35% in size; note: potency is the fitted concentration of half-maximal effect
Procedure, shortened: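 Viability readout by fluorescence (CellTiter-Fluor) on wild-type CHO-K1 cells exposed for 16hr at 37C and 5% CO2 to compounds delivered in DMSO; reagent incubated 1hr before reading.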

[3] = Caspase-3/7 induction in CHO-K1 cells by small molecules, qHTS assay (AID 1346980); note: nearly all actives have a fitted effect of over 15% in size
Procedure, shortened: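 Wild-type CHO-K1 cells exposed to compounds for 17hr at 37 C, 5% CO2. Caspase-3/7 activity then measured by Caspase-Glo 3/7 luminescence after 30min at room temperature.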

[4] = molecular target: Acetylcholinesterase (Homo sapiens) (UniProt P22303); assay: Acetylcholinesterase (AChE) small molecule antagonists: colormetric cell-based qHTS assay (AID 1347395; calls by dose curve; note: nearly all actives have a fitted effect of over 30% in size)
Procedure, shortened: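 Homogeneous whole-cell format. SH-SY5Y cells seeded overnight, dosed with compound (30 min, 37 C, 5% CO2), then given DTNB/acetylthiocholine cocktail for 90 min at 37 C; colorimetric signal.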

[5] = molecular target: Acetylcholinesterase (Homo sapiens) (UniProt P22303); assay: Acetylcholinesterase (AChE) small molecule antagonists: enzyme-based qHTS assay (AID 1347397; calls by dose curve; note: nearly all actives have a fitted effect of over 55% in size); settings: Potency: AChE enzyme activity inhibition
Procedure, shortened: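 Recombinant human AChE (50 mU/mL) preincubated with compound 30 min at room temperature; acetylthiocholine plus DTNB then added, and thiocholine formation read colorimetrically after 10 min at room temperature. DMSO served as vehicle control.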

[6] = molecular target: Acetylcholinesterase (Homo sapiens) (UniProt P22303); assay: Acetylcholinesterase (AChE) small molecule antagonists: fluorescence cell-based qHTS assay (AID 1347398; calls by dose curve; note: nearly all actives have a fitted effect of over 50% in size); settings: Potency: AChE activity
Procedure, shortened: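 SH-SY5Y cells (2000/well), attached overnight, incubated with compound 30 min at 37 C. Acetylthiocholine plus Thiolite Green then added for 40 min at room temperature. Thiocholine fluorescence (Ex/Em 490/520 nm) reports cellular AChE activity.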

[7] = molecular target: Acetylcholinesterase (Homo sapiens) (UniProt P22303); assay: Acetylcholinesterase (AChE) small molecule antagonists: enzyme-based qHTS assay with human liver microsomes (AID 1347399; calls by dose curve; note: nearly all actives have a fitted effect of over 60% in size); settings: Potency: qHTS inhibition
Procedure, shortened: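 Recombinant human AChE (50 mU/mL in the enzyme mix) and human liver microsomes (0.25 mg/mL final) were preincubated with compound and NADPH (0.25 mg/mL final) for 30 min at 37 C. Acetylthiocholine/DTNB was then added; thiocholine was read colorimetrically after 10 min at room temperature.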

[8] = molecular target: Cytochrome P450 2C19 (Homo sapiens) (UniProt P33261); assay: Cytochrome P450 Family 2 Subfamily C Member 19 (CYP2C19) small molecule antagonists: luciferase reporter qHTS assay (AID 1671197); note: nearly all actives have a fitted effect of over 65% in size; note: potency is the fitted concentration of half-maximal effect
Procedure, shortened: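 Compounds were tested on CYP2C19 activity via proluciferin conversion to luciferin. The 37C, 1 h reaction followed NADPH addition; detection reagent stopped it.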

[9] = molecular target: Cytochrome P450 2C9 (Homo sapiens) (UniProt P11712); assay: Cytochrome P450 Family 2 Subfamily C Member 9 (CYP2C9) small molecule antagonists: luciferase reporter qHTS assay (AID 1671198); note: nearly all actives have a fitted effect of over 50% in size; note: potency is the fitted concentration of half-maximal effect
Procedure, shortened: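 P450-Glo proluciferin substrate with CYP2C9 enzyme; 10 min RT preincubation, then NADPH regeneration 1 h at 37C; luciferin detection reagent 20 min RT, luminescence in relative luminescence units.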

[10] = molecular target: Voltage-gated inwardly rectifying potassium channel KCNH2 (Homo sapiens) (UniProt Q12809); assay: Human Ether-a-go-go-Related Gene (hERG) channel small molecule antagonists: fluorescence cell-based qHTS assay (AID 1671200); note: nearly all actives have a fitted effect of over 50% in size; note: potency is the fitted concentration of half-maximal effect
Procedure, shortened: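 Thallium served as the potassium surrogate; its influx into dye-loaded U2OS cells carrying the channel was measured by fluorescence over 2 min.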

[11] = molecular target: Cytochrome P450 3A4 (Homo sapiens) (UniProt P08684); assay: Cytochrome P450 Family 3 Subfamily A Member 4 (CYP3A4) small molecule antagonists: luciferase reporter qHTS assay (AID 1671201); note: nearly all actives have a fitted effect of over 50% in size; note: potency is the fitted concentration of half-maximal effect
Procedure, shortened: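 Relative luminescence units after 20 min with luciferin detection reagent served as read-out. Beforehand, CYP3A4 turned over a proluciferin substrate for 1 h at room temperature with NADPH regeneration, following 10 min compound preincubation.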

[12] = molecular target: Nuclear receptor subfamily 1 group I member 2 (Homo sapiens) (UniProt O75469); assay: Human pregnane X receptor (PXR) small molecule agonists, qHTS assay (AID 1346982); note: nearly all actives have a fitted effect of over 35% in size; note: potency is the fitted concentration of half-maximal effect
Procedure, shortened: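 Compound-induced hPXR transactivation of a CYP3A4 luciferase reporter was scored in HepG2 PXR-Luc cells over 24 hr at 37 C, 5% CO2, by luminescence.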

[13] = molecular target: Cytochrome P450 2D6 (Homo sapiens) (UniProt P10635); assay: Cytochrome P450 Family 2 Subfamily D Member 6 (CYP2D6) small molecule antagonists: luciferase reporter qHTS assay (AID 1671196)
Procedure, shortened: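 Each well received CYP2D6 with its proluciferin substrate and chemical, sat 10 min, then got NADPH regeneration solution for 1 h at room temperature. Luminescence in RLU served as the activity measure.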

[14] = Caspase-3/7 induction in HepG2 cells by small molecules, qHTS cell viability counter screen (AID 1346981); note: nearly all actives have a fitted effect of over 30% in size; note: potency is the fitted concentration of half-maximal effect
Procedure, shortened: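 Viability determined by CellTiter-Fluor fluorescence in HepG2 wells also used for the luminescent Caspase-Glo 3/7 read. Compounds were present for 16 hr at 37 C, 5% CO2 before reagent addition.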

[15] = molecular target: Cytochrome P450 1A2 (Homo sapiens) (UniProt P05177); assay: Cytochrome P450 Family 1 Subfamily A Member 2 (CYP1A2) small molecule antagonists: luciferase reporter qHTS assay (AID 1671199)
Procedure, shortened: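 Enzymatic CYP1A2 assay, human, luminescent: 10 min compound–enzyme–substrate preincubation, 1 h NADPH-dependent turnover, 20 min detection step, room temperature throughout. Reduced light indicates lower CYP1A2 activity.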

Cytochrome P450 3A4 (Homo sapiens), sequence (P08684 whole entry, looked up): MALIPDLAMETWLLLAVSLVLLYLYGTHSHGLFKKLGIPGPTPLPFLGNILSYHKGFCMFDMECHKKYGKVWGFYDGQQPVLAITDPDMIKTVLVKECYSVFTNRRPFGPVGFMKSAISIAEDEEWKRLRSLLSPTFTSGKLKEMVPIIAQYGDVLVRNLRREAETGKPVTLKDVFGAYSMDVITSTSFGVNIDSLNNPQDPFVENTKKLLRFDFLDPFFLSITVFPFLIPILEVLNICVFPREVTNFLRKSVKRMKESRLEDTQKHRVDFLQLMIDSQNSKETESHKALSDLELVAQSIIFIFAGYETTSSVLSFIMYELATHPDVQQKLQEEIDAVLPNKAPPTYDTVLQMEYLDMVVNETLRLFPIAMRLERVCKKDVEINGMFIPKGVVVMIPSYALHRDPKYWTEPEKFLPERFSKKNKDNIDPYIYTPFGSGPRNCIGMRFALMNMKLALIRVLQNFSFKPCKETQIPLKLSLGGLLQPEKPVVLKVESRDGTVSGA
Acetylcholinesterase (Homo sapiens), sequence (P22303 whole entry, looked up): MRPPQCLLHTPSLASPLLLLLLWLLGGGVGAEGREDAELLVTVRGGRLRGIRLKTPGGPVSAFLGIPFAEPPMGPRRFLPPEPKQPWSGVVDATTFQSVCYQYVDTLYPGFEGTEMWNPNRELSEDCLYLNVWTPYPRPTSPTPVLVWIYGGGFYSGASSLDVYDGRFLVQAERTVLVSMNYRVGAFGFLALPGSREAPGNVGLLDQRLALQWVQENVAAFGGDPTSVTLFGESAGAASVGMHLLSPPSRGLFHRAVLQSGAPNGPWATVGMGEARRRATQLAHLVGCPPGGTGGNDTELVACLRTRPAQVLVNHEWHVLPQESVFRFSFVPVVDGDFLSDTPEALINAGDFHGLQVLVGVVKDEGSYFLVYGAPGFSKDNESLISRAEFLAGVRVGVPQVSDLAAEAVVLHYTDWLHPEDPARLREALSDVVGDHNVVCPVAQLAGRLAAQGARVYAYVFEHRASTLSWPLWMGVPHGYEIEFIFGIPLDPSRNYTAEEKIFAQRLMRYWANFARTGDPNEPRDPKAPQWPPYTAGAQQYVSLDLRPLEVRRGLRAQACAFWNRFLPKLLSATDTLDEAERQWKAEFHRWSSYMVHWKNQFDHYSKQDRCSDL
Cytochrome P450 2C19 (Homo sapiens), sequence (P33261 whole entry, looked up): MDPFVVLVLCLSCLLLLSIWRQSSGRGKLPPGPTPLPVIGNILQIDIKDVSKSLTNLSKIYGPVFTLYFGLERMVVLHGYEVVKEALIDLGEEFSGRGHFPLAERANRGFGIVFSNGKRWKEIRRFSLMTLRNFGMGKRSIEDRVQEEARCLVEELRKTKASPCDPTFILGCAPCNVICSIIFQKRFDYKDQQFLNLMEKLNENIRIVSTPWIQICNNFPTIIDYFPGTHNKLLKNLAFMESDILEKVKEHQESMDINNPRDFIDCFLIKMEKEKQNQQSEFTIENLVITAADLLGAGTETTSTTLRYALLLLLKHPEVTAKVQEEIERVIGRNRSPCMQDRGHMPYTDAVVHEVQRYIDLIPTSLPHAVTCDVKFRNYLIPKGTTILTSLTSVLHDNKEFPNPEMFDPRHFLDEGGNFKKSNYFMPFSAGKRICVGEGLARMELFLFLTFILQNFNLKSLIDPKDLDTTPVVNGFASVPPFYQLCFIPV
Nuclear receptor subfamily 1 group I member 2 (Homo sapiens), sequence (O75469 whole entry, looked up): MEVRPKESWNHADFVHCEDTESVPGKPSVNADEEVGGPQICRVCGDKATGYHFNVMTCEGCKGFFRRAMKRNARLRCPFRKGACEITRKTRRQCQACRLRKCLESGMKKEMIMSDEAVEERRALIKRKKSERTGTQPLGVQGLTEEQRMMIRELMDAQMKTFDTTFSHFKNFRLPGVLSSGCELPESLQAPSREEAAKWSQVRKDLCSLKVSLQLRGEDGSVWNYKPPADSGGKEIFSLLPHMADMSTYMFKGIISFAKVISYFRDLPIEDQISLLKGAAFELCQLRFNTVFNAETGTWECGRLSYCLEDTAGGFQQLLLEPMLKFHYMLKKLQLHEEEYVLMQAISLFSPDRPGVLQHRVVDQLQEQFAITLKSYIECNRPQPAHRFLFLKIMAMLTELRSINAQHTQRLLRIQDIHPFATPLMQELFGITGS
Cytochrome P450 2C9 (Homo sapiens), sequence (P11712 whole entry, looked up): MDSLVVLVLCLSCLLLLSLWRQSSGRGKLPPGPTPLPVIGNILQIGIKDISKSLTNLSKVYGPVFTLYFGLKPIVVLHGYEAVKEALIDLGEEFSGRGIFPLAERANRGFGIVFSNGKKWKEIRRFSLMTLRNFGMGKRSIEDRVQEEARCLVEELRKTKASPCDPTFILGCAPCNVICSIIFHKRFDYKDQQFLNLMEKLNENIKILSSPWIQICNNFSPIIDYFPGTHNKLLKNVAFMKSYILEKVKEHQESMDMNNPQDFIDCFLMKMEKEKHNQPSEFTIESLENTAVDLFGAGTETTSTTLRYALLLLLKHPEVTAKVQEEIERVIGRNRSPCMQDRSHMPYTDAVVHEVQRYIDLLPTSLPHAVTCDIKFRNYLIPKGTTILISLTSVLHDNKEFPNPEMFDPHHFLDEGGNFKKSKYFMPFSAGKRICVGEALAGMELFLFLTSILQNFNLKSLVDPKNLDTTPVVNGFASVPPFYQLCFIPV
Voltage-gated inwardly rectifying potassium channel KCNH2 (Homo sapiens), sequence (Q12809 whole entry, looked up): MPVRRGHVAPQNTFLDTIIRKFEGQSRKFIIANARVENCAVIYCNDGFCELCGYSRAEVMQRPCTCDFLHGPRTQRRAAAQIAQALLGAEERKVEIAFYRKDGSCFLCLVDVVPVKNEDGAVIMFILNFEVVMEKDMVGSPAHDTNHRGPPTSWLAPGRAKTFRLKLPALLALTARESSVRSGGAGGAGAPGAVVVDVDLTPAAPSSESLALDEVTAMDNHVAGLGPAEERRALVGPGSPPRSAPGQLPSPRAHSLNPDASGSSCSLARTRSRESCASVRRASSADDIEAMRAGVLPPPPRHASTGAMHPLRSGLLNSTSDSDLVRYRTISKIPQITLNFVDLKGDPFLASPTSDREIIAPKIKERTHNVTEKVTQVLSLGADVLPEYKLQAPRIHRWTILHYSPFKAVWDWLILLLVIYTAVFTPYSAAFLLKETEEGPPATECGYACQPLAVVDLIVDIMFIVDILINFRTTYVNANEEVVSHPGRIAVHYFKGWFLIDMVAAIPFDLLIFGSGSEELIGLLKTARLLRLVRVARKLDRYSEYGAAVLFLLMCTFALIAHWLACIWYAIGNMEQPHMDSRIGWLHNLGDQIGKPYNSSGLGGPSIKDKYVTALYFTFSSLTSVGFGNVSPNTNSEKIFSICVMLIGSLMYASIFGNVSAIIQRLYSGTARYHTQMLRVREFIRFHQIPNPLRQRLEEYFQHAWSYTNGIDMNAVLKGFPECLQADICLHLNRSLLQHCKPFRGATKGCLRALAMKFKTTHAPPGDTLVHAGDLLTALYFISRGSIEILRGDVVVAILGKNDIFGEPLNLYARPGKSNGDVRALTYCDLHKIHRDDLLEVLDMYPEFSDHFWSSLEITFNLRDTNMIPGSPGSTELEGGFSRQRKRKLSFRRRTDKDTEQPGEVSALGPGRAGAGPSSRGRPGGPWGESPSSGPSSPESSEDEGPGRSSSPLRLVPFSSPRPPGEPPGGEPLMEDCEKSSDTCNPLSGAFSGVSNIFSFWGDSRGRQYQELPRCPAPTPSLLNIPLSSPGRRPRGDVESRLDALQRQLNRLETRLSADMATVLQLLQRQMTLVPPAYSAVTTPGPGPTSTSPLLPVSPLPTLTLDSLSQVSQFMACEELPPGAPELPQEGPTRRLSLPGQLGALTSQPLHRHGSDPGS
Cytochrome P450 2D6 (Homo sapiens), sequence (P10635 whole entry, looked up): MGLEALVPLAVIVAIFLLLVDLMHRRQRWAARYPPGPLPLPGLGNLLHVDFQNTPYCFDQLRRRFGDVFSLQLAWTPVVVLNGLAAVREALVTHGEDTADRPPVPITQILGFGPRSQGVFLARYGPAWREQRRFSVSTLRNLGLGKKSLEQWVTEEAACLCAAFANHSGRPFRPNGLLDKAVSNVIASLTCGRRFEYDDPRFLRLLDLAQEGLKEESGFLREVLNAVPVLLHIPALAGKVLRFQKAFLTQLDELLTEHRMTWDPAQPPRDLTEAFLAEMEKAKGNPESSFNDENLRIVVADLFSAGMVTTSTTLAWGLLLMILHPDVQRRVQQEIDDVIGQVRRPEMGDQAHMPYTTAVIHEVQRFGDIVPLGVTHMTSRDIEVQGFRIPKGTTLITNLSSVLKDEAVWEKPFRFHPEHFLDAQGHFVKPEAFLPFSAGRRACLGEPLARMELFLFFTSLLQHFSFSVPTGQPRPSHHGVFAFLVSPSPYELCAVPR
Cytochrome P450 1A2 (Homo sapiens), sequence (P05177 whole entry, looked up): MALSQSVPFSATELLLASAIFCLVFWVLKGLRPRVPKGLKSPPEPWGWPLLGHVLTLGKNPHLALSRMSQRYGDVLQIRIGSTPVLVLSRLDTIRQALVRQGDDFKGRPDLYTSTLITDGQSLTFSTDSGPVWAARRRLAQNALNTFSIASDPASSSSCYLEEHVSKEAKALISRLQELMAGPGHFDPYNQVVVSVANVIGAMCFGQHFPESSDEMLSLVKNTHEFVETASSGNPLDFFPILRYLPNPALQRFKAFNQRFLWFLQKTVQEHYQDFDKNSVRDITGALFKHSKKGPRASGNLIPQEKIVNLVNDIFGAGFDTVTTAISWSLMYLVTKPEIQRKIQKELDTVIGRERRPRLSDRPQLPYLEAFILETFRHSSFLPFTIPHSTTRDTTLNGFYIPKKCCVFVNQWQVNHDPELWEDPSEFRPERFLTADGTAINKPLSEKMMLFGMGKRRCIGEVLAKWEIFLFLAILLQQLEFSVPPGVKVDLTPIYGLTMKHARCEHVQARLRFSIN

| SMILES | Potency [1] | Potency [2] | Potency [3] | Potency [4] | Potency [5] | Potency [6] | Potency [7] | Potency [8] | Potency [9] | Potency [10] | Potency [11] | Potency [12] | Potency [13] | Potency [14] | Potency [15] |
| --- | --- | --- | --- | --- | --- | --- | --- | --- | --- | --- | --- | --- | --- | --- | --- |
| CSC1=N[C@@](C)(c2ccccc2)C(=O)N1Nc1ccccc1 | inactive | 8.63 µM (active) | inactive | inactive | inactive | inactive | inactive | 1.12 µM (active) | 35.6 µM (active) | inactive | 31.7 µM (active) | – | – | – | – |
| C=Cc1cccc(CCl)c1 | inactive | inactive | inactive | inactive | inactive | inactive | inactive | – | inactive | inactive | inactive | inactive | inactive | – | – |
| BrCCCBr | inactive | inactive | inactive | inactive | inactive | inactive | inactive | inactive | inactive | inactive | inactive | inactive | inactive | inactive | – |
| CCN(CC)C(=O)N[C@@H]1C=C2c3cccc4[nH]cc(c34)C[C@@H]2N(C)C1 | inactive | inactive | inactive | – | inactive | – | inactive | – | – | – | – | – | – | inactive | – |
| COc1ccc2c(c1OC)C(=O)O[C@@H]2[C@H]1c2cc3c(cc2CCN1C)OCO3 | inactive | 21.5 µM (active) | inactive | inactive | inactive | inactive | inactive | – | – | 21.7 µM (active) | – | 30.3 µM (active) | – | 17.1 µM (active) | 31.4 µM (active) |
| Nc1ccc(N=Nc2ccccc2)cc1 | inactive | 29.8 µM (active) | inactive | inactive | inactive | inactive | inactive | – | 12.6 µM (active) | inactive | – | 27.3 µM (active) | – | 36.4 µM (active) | – |
| CCCC[N+]1(C)CCCC1 (tested in a mixture with another compound) | inactive | 61.9 µM (active) | inactive | – | – | – | – | inactive | inactive | inactive | inactive | – | – | – | – |
| Cc1ccc2cc3c(ccc4ccccc43)c3c2c1CC3 | 6.13 µM (active) | inactive | inactive | inactive | inactive | inactive | inactive | 40 µM (active) | 5.65 µM (active) | inactive | 8.96 µM (active) | 6.13 µM (active) | inactive | – | 0.449 µM (active) |
| O=[N+]([O-])[O-].[Tl+] | inactive | 61.6 µM (active) | inactive | – | – | – | – | – | – | inactive | – | – | – | – | – |
